Experiment [1] is described as follows: optical density shifts of acrAB sulA E. coli – strain DRC41, OD650, 48 h, E. coli filamentation inducer project, primary screen (AID 1152).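 Note: E. coli MC1000 strain DRC41 lacking acrAB efflux pump and sulA.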 The settings on record: higher = more signal, called active from +8 up or from −8 down.
Experiment [2] in a line: probe aLefty1 binding on compound microarray – biochemical, small-molecule microarray, 635/667 nm fluorescence, primary screen (AID 1153).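 Note: score merges spot fluorescence with signal-to-noise ratio from the scanned slide images.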 The settings on record: higher = more signal.
Experiment [3] is described as follows: plasmodial surface anion channel blockers, osmotic lysis – cell-based, P. falciparum Indochina, OD700, 1 h, primary screen (AID 1154). The settings on record: P. falciparum Indochina infected RBC osmotic lysis, higher = more signal, called active from +8 up or from −8 down.
A short description of experiment [4]: plasmodial surface anion channel blockers, osmotic lysis – cell-based, P. falciparum Indochina, OD700, 2 h, primary screen (AID 1155).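 Note: lysis reports solute entry through the parasite surface anion channel PSAC.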 To be noted: P. falciparum Indochina infected erythrocytes, higher = more signal, called active from +8 up or from −8 down.
A short description of experiment [5]: changes in parasitized red cell lysis, either direction – P. falciparum Indochina, OD700, 3 h, PSAC antagonist project, primary screen (AID 1156). The settings on record: P. falciparum-infected erythrocytes, osmotic lysis, higher = more signal, called active from +8 up or from −8 down.
Experiment [6] can be described thus: plasmodial surface anion channel blockers, osmotic lysis – cell-based, P. falciparum Indochina, OD700, 18 h, primary screen (AID 1157). To be noted: P. falciparum Indochina infected erythrocytes, osmotic lysis OD700, 18 h; higher = more signal, called active from +8 up or from −8 down.
Experiment [7] in a line: S6 kinase pathway phospho-S6 level changes – cell-based, A549, cytoblot, luminescence, serum-stimulated, primary screen (AID 1158).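 Note: serum-stimulated A549 lung adenocarcinoma cells; signal is phosphorylated S6 detected by cytoblot immunostaining with HRP secondary.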 The settings on record: 5 h, higher = more signal.
The target of experiment [8] is NADPH oxidase 2 (Homo sapiens) (UniProt P04839). The experiment is described as follows: compounds shifting NOX2 Amplex Red fluorescence – cell-based, HEK293-NOX2, PMA-stimulated, NOX inhibitor project, primary screen (AID 1159). Note: test concentration not given here. The settings on record: 45 min, higher = more signal, called active from +8 up or from −8 down.
The target in experiment [9] is NADPH oxidase 4 (Homo sapiens) (UniProt Q9NPH5). The experiment in a line: compounds shifting NOX4 Amplex Red fluorescence – cell-based, HEK293-NOX4, tetracycline-induced, NOX inhibitor project, primary screen (AID 1160). The settings on record: HEK293-NOX4, Amplex Red H2O2 fluorescence, 45 min; higher = more signal, called active from +8 up or from −8 down.
In experiment [10] the target is NADPH oxidase 5 (Homo sapiens) (UniProt Q96PH1). The experiment in a line: compounds shifting NOX5 Amplex Red fluorescence – cell-based, HEK293-NOX5, NOX inhibitor project, primary screen (AID 1161). To be noted: HEK293-NOX5, ionomycin, 45 min, higher = more signal.
Experiment [11] in a line: compound effects on lung adenocarcinoma cell viability – A549, calcein-AM fluorescence, 48 h, basal, profiling panel (AID 1162). Note: test concentration not given here. To be noted: higher = more signal.
Experiment [12] can be described thus: compound effects on differentiated 3T3-L1 adipocyte viability – cell-based, 3T3-L1 adipocytes, calcein-AM fluorescence, 48 h, basal, profiling panel (AID 1163). Note: test concentration not given here. To be noted: 3T3-L1 adipocytes viability, higher = more signal.
Experiment [13] in a line: compound effects on hepatocellular carcinoma cell viability – HepG2, calcein-AM fluorescence, 48 h, basal, profiling panel (AID 1164). Note: test concentration not given here. The settings on record: higher = more signal.
Experiment [14] in a line: compound effects on multiple myeloma cell viability – MM1S, calcein-AM fluorescence, 48 h, basal, profiling panel (AID 1165).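 Note: viability of MM1S multiple myeloma cells under basal unstimulated conditions; test concentration not given here.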 To be noted: higher = more signal.
Experiment [15] in a line: calcein-AM signal in unstimulated myeloma cells – cell-based, calcein-AM fluorescence, 48 h, PK04 Diversity Set, profiling panel (AID 1166).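 Note: cells grown under basal conditions without added stimulus; test concentration not given here.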 To be noted: RPMI8226 myeloma viability, higher = more signal.
Experiment [16] is described as follows: JC-1 mitochondrial signal, unstimulated HepG2 cells – cell-based, JC-1 fluorescence, 24 h, 100 nL compound, profiling panel (AID 1167). Note: test concentration not given here. To be noted: HepG2 mitochondrial potential, higher = more signal.
A short description of experiment [17]: JC-1 mitochondrial signal, unstimulated adipocytes – cell-based, JC-1 fluorescence, 3T3-L1 adipocytes, 24 h, 100 nL compound, profiling panel (AID 1168). Note: test concentration not given here. To be noted: JC-1 mitochondrial fluorescence, higher = more signal, called active from +8 up or from −8 down.
A short description of experiment [18]: JC-1 mitochondrial signal, unstimulated myeloma cells – cell-based, JC-1 fluorescence, RPMI8226, 24 h, 100 nL compound, profiling panel (AID 1169). Note: test concentration not given here. The settings on record: JC-1 mitochondrial potential fluorescence, higher = more signal.
Experiment [19] is described as follows: JC-1 mitochondrial signal, unstimulated MM1S myeloma – cell-based, JC-1 fluorescence, 24 h, 100 nL compound, profiling panel (AID 1170). Note: test concentration not given here. The settings on record: MM1S mitochondrial potential, higher = more signal.
Experiment [20] is described as follows: resazurin metabolic signal in A549 cells – cell-based, resazurin fluorescence, 24 h, PK04 Diversity Set, profiling panel (AID 1171). Note: test concentration not given here. To be noted: A549 viability, higher = more signal, called active from +8 up or from −8 down. On the technique in general: Resazurin is reduced to fluorescent resorufin, in cell work by metabolically active cells.

SMILES strings stand for the structures. Calls of active or inactive are those of the source.

Chain of NADPH oxidase 2 (Homo sapiens) (P04839 whole entry, looked up): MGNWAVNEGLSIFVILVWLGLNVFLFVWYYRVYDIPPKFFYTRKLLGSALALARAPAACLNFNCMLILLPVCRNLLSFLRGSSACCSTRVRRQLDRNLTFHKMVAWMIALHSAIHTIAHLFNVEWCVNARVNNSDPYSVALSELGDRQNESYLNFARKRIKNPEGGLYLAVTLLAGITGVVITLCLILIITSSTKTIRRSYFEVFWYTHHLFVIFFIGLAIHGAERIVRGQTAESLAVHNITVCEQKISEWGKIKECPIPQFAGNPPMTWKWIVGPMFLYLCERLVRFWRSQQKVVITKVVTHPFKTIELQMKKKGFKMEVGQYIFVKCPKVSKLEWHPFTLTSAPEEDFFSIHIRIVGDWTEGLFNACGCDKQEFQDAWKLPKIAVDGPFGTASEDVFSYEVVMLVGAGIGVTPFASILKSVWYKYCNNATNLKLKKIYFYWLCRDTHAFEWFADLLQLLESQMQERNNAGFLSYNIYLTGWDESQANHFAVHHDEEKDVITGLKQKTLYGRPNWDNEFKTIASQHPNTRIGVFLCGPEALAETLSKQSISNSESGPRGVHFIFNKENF
Chain of NADPH oxidase 5 (Homo sapiens) (Q96PH1 whole entry, looked up): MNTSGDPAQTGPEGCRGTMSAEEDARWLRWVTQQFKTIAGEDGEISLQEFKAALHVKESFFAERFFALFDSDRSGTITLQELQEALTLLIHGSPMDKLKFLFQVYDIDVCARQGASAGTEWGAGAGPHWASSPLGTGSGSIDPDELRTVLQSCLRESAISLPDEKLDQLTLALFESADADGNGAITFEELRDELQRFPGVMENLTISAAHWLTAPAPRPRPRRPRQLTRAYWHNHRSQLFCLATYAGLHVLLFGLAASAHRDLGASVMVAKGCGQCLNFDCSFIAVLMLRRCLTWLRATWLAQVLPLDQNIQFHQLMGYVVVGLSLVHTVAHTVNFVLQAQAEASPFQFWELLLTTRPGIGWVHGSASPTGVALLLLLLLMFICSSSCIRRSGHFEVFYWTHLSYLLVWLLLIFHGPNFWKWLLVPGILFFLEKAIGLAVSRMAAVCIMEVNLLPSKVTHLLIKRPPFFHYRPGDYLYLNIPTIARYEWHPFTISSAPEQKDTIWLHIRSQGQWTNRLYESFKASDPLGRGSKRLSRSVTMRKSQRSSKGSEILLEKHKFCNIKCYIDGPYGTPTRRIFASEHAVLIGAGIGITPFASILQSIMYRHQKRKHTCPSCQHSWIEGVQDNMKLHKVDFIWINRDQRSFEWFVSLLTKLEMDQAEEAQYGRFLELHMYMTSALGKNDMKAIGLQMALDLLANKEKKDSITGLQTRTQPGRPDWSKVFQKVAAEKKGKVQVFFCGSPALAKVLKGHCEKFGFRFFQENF
Chain of NADPH oxidase 4 (Homo sapiens) (Q9NPH5 whole entry, looked up): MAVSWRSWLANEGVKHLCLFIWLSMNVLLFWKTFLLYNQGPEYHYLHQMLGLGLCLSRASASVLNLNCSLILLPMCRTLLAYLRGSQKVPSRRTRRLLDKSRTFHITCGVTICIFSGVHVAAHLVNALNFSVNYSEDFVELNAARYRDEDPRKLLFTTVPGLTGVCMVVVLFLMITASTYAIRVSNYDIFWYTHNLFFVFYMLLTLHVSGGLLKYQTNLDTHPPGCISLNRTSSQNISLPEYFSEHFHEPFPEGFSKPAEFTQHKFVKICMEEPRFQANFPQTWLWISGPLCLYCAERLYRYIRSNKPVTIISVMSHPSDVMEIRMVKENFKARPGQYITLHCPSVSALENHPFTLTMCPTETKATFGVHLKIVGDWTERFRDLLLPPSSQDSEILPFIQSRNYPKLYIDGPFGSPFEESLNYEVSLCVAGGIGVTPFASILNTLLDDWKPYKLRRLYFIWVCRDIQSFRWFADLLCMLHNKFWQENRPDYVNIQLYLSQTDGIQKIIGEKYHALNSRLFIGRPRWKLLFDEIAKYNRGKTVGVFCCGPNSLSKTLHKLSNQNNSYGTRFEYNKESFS

On to `CC(C)C[C@H](NC(=O)CCC1CC(OC(=O)NCc2cccc3ccccc23)CC2(CCCC(COC(=O)NCc3ccccc3)O2)O1)C(=O)NCC(c1ccccc1)c1ccccc1` (stereo not given in full), for which the z-score in experiment [1] is 0.576 (inactive); in experiment [3], 8.07 (active); in [4], 1.33 (inactive); in [5] it was -1.22 (inactive); in experiment [6], 0.688 (inactive); in experiment [7], -0.71. The z-score was 0.871 (inactive) in experiment [8]; 0.194 (inactive) in experiment [9]; -0.0969 in experiment [10]; -0.375 in [11]; 0.111 in experiment [12]; -0.429 in experiment [13]. For the same compound, the z-score in experiment [14] was -3.53; in experiment [15], -0.971; in experiment [16], -0.341; in experiment [17] it was 0.922 (inactive); in experiment [18] it was -0.802; in [19], -0.715. In addition, the z-score in experiment [20] is 0.337 (inactive). In experiment [2], this compound displayed a composite z-score of -0.29.

As to `CCN1C(=O)[C@H]2[C@H]3[C@H](O)[C@H](O)CC(=NNC(=O)OCc4ccc(OC)cc4)[C@@H]3CC[C@H]2C1=O`, the z-score in experiment [1] was -0.382 (inactive); in experiment [3], 1.09 (inactive); in experiment [4] it was 0.195 (inactive); in experiment [5], -0.703 (inactive); in experiment [6], 0.181 (inactive); in [7] it was 0.117. Further, the z-score was -0.13 (inactive) in experiment [8]; 0.659 (inactive) in [9]; -0.0409 in experiment [10]; -0.241 in experiment [11]; -0.0397 in experiment [12]; -0.112 in experiment [13]. Moreover, the z-score in [14] was 0.0505; in experiment [15], -0.788; in experiment [16], -0.586; in [17], -0.66 (inactive); in experiment [18], -0.232; in [19], -0.0402. In addition, in experiment [20], the z-score is 0.247 (inactive). The compound further had a composite z-score in experiment [2] of 0.238.

Take `CCOC(=O)[C@H](Cc1ccccc1)NC(=O)OC1CC(CCC2CC(CC)=NO2)OC2(CCCC(COC(=O)NCCC(C)C)O2)C1` (stereo not given in full): the z-score in experiment [1] was -0.0799 (inactive); in experiment [3], 3.14 (inactive); in experiment [4] it was -0.0787 (inactive); in experiment [5] it was -0.648 (inactive); in experiment [6] it was -0.39 (inactive); in [7], -0.459. The z-score in [8] was -0.405 (inactive); in experiment [9], 0.109 (inactive); in experiment [10] it was 1.04; in [11], -0.0093; in experiment [12] it was -1.14; in experiment [13], -1.1. The z-score in experiment [14] is -3.44; in experiment [15], -3.72; in experiment [16] it was -0.0294; in experiment [17], 0.513 (inactive); in experiment [18], -0.462; in [19], -1.22. Further, in experiment [20], the z-score was 0.453 (inactive). In experiment [2], this compound showed a composite z-score of -0.101.

On to `CC(C)(C)N1C(=O)[C@H]2[C@H]3[C@H](O)[C@H](O)CC(=NOCc4ccccc4)[C@H]3CC[C@H]2C1=O`, for which the z-score in [1] was 0.254 (inactive); in experiment [3], 4.05 (inactive); in experiment [4], 0.54 (inactive); in experiment [5] it was -0.408 (inactive); in [6], 0.133 (inactive); in [7], -0.371. Also, the z-score is -0.147 (inactive) in experiment [8]; 0.991 (inactive) in experiment [9]; 0.765 in [10]; 0.156 in experiment [11]; -0.503 in [12]; -1.11 in experiment [13]. Besides, the z-score in experiment [14] was 0.166; in experiment [15], -0.946; in experiment [16], -0.736; in experiment [17] it was 0.536 (inactive); in experiment [18] it was -0.492; in experiment [19], 0.0361. In addition, the z-score in experiment [20] is 0.727 (inactive). Further, in experiment [2], the composite z-score worked out at 0.57.

On to `O=C1OCCC=C1C(O)CCc1ccccc1` (stereo not given), for which the z-score in experiment [1] is -0.27 (inactive); in [3], 0.512 (inactive); in experiment [4] it was -0.57 (inactive); in [5], -0.177 (inactive); in [6], -0.193 (inactive); in experiment [7], -0.136. Moreover, the z-score in experiment [8] was -0.428 (inactive); in experiment [9] it was 0.0181 (inactive); in [10], 0.111; in [11] it was 0.0955; in experiment [12], -0.831; in experiment [13], -0.354. Further, the z-score was -0.575 in experiment [14]; 0.146 in [15]; -0.895 in [16]; -0.54 (inactive) in experiment [17]; 0.0715 in [18]; -0.517 in [19]. Moreover, the z-score in experiment [20] is -0.0147 (inactive). Also, the composite z-score in experiment [2] was -0.057.
